The full data set covers some 8,800 targets. This sample favours those with a hit. About 0.5% of all pairs of compound and target were hits. Values without a mark were called inactive.
Experiments:
Assay in all cases: log2 fold change, soluble protein after heating vs DMSO (PISA); higher = thermal stabilisation; K562 lysate, 10 uM; active = over 0.2 and 3.5 SD of the protein, either way, in both replicates (recomputed)
alvocidib = compound: CN1CC[C@H](c2c(O)cc(O)c3c(=O)cc(-c4ccccc4Cl)oc23)[C@H](O)C1 [alvocidib]
Outline: (§1)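 Dounce homogenisation of K562 pellets in PBS pH 7.4 with 1 mM MgCl2 produced a crude extract, used at 1 mg/mL protein. Exposure to 10 μM compound lasted 30 min, and aliquots were then heated for 3 min across 48°C-58°C, pooled and brought to 0.5% NP-40 at 4°C. The supernatant after 21,000xg for 90 min was quantified by TMTpro 16plex LC-MS/MS with channel sums equalised. Duplicate values are given as log-two fold change in thermal stability relative to solvent controls.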

Tubastatin A = compound: CN1CCc2c(c3ccccc3n2Cc2ccc(C(=O)NO)cc2)C1 [Tubastatin A]
Outline: as §1

[1] = compound: CNC(=O)C1=CC=CC=C1NC2=NC(=NC=C2Cl)NC3=C(C=C(C=C3)N4CCOCC4)OC
Outline: as §1

defactinib = compound: CNC(=O)c1ccc(Nc2ncc(C(F)(F)F)c(NCc3nccnc3N(C)S(C)(=O)=O)n2)cc1 [defactinib]
Outline: as §1

[2] = compound: CNc1nc(-c2ccc3c(N)n[nH]c3c2)cc(N2C[C@@H](C(=O)NC3CCCCC3)CC[C@H]2C)n1
Outline: as §1

encorafenib = compound: COC(=O)N[C@@H](C)CNc1nccc(-c2cn(C(C)C)nc2-c2cc(Cl)cc(NS(C)(=O)=O)c2F)n1 [encorafenib]
Outline: as §1

[3] = compound: COC(=O)[C@H](CCSC)NC(=O)C1=C(C=C(C=C1)NC[C@H](CS)N)C2=CC=CC=C2
Outline: as §1

alisertib = compound: COc1cc(Nc2ncc3c(n2)-c2ccc(Cl)cc2C(c2c(F)cccc2OC)=NC3)ccc1C(=O)O [alisertib]
Outline: as §1

[4] = compound: COc1cc2nc(-c3cc(F)ccc3O)nc(N[C@@H]3CNC[C@H]3C(C)(C)O)c2cc1OC
Outline: as §1

gefitinib = compound: COc1cc2ncnc(Nc3ccc(F)c(Cl)c3)c2cc1OCCCN1CCOCC1 [gefitinib]
Outline: as §1

UniProt O94760, sequence (O94760 whole entry, looked up): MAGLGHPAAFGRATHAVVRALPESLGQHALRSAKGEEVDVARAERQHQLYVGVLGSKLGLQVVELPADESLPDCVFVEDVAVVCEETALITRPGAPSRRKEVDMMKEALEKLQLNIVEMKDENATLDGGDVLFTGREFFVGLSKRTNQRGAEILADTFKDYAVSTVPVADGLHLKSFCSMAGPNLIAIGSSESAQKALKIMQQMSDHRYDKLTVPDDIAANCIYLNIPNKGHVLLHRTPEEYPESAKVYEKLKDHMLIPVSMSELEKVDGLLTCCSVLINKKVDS
UniProt Q9UP83, sequence (Q9UP83 whole entry, looked up): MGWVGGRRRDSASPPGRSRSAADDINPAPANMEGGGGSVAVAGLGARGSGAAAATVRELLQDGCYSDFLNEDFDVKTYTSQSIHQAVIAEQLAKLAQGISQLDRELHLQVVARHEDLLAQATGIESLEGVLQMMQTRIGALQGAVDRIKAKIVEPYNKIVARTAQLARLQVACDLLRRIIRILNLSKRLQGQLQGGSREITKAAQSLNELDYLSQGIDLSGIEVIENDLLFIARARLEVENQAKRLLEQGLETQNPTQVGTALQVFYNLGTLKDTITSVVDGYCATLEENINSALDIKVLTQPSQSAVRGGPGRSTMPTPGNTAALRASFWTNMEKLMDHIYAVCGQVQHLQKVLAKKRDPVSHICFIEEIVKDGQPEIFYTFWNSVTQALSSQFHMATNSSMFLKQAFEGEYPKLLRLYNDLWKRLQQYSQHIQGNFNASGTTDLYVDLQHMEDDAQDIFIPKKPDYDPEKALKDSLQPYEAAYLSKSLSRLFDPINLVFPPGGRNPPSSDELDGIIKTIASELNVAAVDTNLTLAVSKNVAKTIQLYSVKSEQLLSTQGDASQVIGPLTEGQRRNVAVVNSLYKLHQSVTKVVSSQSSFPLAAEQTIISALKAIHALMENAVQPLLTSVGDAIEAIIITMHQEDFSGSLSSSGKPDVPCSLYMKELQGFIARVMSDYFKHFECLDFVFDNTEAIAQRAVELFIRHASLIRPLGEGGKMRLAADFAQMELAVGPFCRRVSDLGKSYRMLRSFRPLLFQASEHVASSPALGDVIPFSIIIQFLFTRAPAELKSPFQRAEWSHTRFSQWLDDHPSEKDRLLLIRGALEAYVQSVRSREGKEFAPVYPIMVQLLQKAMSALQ
UniProt Q15398, sequence (Q15398 whole entry, looked up): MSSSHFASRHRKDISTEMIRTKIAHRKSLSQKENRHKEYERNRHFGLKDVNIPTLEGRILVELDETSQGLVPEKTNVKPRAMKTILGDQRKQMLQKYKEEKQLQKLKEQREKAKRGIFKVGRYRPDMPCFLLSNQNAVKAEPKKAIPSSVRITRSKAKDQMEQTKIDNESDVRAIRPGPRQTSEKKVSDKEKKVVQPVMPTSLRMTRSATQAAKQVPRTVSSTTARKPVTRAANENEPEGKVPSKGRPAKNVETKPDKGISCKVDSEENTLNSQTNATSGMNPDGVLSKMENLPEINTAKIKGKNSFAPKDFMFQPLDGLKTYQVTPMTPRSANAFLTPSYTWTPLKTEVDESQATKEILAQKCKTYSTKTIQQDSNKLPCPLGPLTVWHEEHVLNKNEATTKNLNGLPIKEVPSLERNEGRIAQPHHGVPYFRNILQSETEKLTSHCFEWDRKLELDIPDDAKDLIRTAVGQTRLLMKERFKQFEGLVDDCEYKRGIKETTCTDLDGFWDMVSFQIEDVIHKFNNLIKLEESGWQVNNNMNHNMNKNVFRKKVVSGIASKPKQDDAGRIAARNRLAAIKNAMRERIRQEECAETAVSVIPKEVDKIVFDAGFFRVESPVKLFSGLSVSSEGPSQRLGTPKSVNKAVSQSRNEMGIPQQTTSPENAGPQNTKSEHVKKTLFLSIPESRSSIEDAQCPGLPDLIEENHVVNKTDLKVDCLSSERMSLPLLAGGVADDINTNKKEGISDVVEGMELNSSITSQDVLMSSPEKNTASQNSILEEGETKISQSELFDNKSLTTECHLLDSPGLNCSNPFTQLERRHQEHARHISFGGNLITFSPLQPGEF
UniProt Q14746, sequence (Q14746 whole entry, looked up): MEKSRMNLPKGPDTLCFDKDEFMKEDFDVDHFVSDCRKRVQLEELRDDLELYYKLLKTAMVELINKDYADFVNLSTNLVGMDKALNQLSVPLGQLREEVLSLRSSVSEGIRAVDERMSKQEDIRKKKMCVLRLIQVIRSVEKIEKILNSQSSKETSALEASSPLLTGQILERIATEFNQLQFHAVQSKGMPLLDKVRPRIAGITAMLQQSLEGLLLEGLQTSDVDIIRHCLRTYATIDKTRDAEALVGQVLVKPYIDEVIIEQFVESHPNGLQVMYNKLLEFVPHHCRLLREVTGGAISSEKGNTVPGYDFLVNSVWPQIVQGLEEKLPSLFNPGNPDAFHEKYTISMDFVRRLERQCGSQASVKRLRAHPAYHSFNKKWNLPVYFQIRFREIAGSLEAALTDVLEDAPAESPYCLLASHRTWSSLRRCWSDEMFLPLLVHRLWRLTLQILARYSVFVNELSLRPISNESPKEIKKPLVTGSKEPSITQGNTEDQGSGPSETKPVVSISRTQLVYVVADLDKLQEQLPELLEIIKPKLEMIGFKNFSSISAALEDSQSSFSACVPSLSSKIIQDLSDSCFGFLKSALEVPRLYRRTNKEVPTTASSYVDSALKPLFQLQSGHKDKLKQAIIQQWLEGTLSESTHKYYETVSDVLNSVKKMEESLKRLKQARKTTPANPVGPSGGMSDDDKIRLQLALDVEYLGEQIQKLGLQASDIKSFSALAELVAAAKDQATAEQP
UniProt Q96EP5, sequence (Q96EP5 whole entry, looked up): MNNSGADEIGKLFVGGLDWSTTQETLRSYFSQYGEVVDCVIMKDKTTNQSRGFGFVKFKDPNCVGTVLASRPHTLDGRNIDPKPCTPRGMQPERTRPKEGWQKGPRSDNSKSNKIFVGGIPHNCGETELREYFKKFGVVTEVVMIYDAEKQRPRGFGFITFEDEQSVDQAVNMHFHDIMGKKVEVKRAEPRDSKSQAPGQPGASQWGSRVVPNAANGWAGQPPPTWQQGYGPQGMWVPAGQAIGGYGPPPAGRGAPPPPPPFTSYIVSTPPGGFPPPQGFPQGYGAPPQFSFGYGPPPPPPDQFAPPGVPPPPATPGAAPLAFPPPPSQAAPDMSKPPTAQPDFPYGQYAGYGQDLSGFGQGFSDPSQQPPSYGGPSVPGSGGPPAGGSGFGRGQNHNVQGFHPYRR
UniProt Q92466, sequence (Q92466 whole entry, looked up): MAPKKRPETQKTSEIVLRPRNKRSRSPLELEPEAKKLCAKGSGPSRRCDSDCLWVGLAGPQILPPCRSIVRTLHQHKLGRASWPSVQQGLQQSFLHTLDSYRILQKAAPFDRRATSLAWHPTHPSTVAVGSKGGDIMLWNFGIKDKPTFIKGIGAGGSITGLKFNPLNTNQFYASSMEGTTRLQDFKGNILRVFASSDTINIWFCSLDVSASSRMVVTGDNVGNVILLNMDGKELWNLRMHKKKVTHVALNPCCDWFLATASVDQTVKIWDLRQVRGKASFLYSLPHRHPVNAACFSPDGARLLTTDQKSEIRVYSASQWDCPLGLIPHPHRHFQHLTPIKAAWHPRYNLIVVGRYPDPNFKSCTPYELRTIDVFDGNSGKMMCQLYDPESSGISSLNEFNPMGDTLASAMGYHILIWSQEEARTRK
UniProt Q9H467, sequence (Q9H467 whole entry, looked up): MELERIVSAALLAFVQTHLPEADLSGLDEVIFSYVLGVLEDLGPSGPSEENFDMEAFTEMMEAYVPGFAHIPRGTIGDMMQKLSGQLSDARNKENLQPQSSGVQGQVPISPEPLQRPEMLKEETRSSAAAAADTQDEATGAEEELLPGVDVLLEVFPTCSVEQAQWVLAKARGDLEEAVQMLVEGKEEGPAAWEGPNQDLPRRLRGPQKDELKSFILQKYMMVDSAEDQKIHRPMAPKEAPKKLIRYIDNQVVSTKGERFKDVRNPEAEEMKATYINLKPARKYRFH
UniProt P57737, sequence (P57737 whole entry, looked up): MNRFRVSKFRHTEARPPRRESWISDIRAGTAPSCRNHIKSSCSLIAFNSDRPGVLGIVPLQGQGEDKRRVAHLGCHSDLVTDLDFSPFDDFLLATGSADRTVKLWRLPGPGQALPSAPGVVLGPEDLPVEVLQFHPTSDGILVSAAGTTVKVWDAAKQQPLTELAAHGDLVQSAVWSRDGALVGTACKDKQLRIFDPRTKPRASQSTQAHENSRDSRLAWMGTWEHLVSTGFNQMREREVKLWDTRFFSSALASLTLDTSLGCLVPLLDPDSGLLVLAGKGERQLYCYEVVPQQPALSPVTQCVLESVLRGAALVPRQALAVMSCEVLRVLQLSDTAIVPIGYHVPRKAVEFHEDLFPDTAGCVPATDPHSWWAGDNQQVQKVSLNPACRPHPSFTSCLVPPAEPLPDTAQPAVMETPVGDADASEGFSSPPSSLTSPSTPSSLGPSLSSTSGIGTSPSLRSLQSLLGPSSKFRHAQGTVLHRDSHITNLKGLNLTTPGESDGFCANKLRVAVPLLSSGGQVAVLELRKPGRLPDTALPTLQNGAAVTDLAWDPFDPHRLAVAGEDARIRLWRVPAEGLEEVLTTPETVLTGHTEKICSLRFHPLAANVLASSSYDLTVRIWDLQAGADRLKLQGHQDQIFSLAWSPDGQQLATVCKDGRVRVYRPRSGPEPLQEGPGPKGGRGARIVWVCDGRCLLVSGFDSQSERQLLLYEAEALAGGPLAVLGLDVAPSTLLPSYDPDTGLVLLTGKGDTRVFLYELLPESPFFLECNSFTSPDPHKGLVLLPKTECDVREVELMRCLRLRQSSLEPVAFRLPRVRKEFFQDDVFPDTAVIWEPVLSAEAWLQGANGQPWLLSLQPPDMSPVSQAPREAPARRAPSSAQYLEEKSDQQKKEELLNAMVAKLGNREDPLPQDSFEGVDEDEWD
UniProt Q99828, sequence (Q99828 whole entry, looked up): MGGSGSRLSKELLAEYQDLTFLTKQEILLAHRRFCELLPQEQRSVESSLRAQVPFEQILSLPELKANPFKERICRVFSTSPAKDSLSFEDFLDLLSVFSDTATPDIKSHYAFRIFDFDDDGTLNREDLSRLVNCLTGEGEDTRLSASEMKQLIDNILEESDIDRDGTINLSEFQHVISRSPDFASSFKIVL

Row | Target | log2 fold change (alvocidib) | log2 fold change (Tubastatin A) | log2 fold change [1] | log2 fold change (defactinib) | log2 fold change [2] | log2 fold change (encorafenib) | log2 fold change [3] | log2 fold change (alisertib) | log2 fold change [4] | log2 fold change (gefitinib)
1 | CIB1 (UniProt Q99828) | -0.003 | -0.037 | 0.01 | 0.038 | 0.041 | -0.001 | -0.215 | -0.031 | 0.072 | -0.124
2 | DENND4A isoform 2 (UniProt Q7Z401) | -0.067 | -0.141 | -0.024 | 0.077 | -0.001 | 0.013 | 0.032 | -0.018 | 0.17 | -0.041
3 | CLUH (UniProt O75153) | -0.022 | -0.076 | -0.076 | 0.002 | -0.029 | 0.007 | 0.058 | -0.014 | -0.014 | 0.017
4 | COG5 isoform 2 (UniProt Q9UP83) | 0.02 | -0.051 | 0.04 | -0.005 | -0.015 | -0.025 | -0.037 | -0.012 | -0.053 | 0.027
5 | COG7 (UniProt P83436) | 0.019 | -0.114 | -0.02 | 0.056 | -0.047 | 0.028 | 0.035 | 0.014 | 0.012 | 0.004
6 | DNAAF5 (UniProt Q86Y56) | 0.024 | -0.155 | -0.011 | -0.009 | -0.011 | 0.073 | 0.101 | 0.038 | 0.012 | -0.018
7 | CNOT4 isoform 9 (UniProt O95628) | -0.351 | 0.04 | -0.087 | -0.085 | -0.047 | 0.037 | 0.003 |  | 0.002 | 
8 | DAZAP1 (UniProt Q96EP5) | -0.027 | 0.042 | -0.026 | -0.039 | 0.058 | -0.018 | -0.045 | 0.009 | -0.004 | 0.034
9 | DIAPH1 (UniProt H9KV28) | -0.039 | 0.032 | 0.036 | 0.012 |  | 0.054 | 0.213 | -0.012 | 0.026 | -0.005
10 | COG2 (UniProt Q14746) | -0.032 | -0.114 | -0.009 | 0.05 | 0.028 | -0.009 | 0.052 | 0.021 | -0.022 | -0.039
11 | CUEDC2 (UniProt Q9H467) | 0.054 | 0.036 | 0.03 | 0.055 | 0.078 | 0.006 | -0.026 | -0.019 | -0.009 | 0.019
12 | CORO7 (UniProt P57737) | 0.001 | 0.011 | -0.092 | 0.191 | -0.05 | -0.081 | 0.061 | 0.259 |  | -0.062
13 | DDB2 (UniProt Q92466) | 0 | 0.06 | 0.041 | 0.262 (active) | 0.069 | 0.079 | -0.065 | 0.045 | 0.055 | -0.131
14 | DLGAP5 (UniProt Q15398) | -0.007 | -0.021 | 0.01 | 0.004 | -0.004 | 0.024 | 0 | -0.016 | -0.02 | -0.001
15 | DDAH1 (UniProt O94760) | 0.015 | 0.007 | 0.037 | 0.014 | -0.002 | 0 | 0.009 |  | 0.003 | 
16 | DAPK1 isoform 3 (UniProt P53355) | 0.085 | 0.001 | 0.322 | -0.109 | 0.058 |  |  | 0.051 | 0.063 | 0.139

Source: the supplement of paper PMC10849652
